Inconclusive results are not listed. Activity calls are given as the source filed them. Unless noted, calls follow the shape of the full dose curve.
Key:
[1] = Nuclear factor erythroid 2-related factor 2/antioxidant responsive element (Nrf2/ARE) small molecule agonists: qHTS cell viability counter screen in human keratinocytes (AID 1919968; active = well fitted curve in the direction sought with a large enough effect in the repeat runs; an effect the other way counts as inactive or inconclusive; also: nearly all actives have a fitted effect of over 55% in size)
How it was run: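 Cytotoxicity was multiplexed with the Nrf2/ARE luciferase assay in the same wells. Stably transfected HaCaT keratinocytes were treated with test compounds for 23 h at 37 C. Cell viability was then measured by CellTiter-Fluor fluorescence.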

[2] = Nuclear factor erythroid 2-related factor 2/antioxidant responsive element (Nrf2/ARE) small molecule agonists: luciferase reporter gene qHTS assay in human keratinocytes (AID 1919969); also: nearly all actives have a fitted effect of over 35% in size
[3] = target: Gonadotropin-releasing hormone receptor (Homo sapiens) (UniProt P30968); experiment: Human gonadotropin-releasing hormone receptor (GnRHR) small molecule agonists, calcium flux assay in GnRHR-HEK293 cells (AID 1920063); also: nearly all actives have a fitted effect of over 35% in size
How it was run: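 Agonist activity was measured as intracellular calcium flux in HEK293 cells engineered to stably express human GnRHR. After dye loading for 1 hour at 37 C, compounds in DMSO were added and fluorescence was followed for 3 minutes.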

[4] = target: KiSS-1 receptor (Homo sapiens) (UniProt Q969F8); experiment: Human kisspeptin (KISS1R) small molecule agonists, calcium flux assay in KISS1R-HEK293 cells (AID 1920064; active = well fitted curve in the direction sought with a large enough effect in the repeat runs; an effect the other way counts as inactive or inconclusive)
How it was run: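 Agonist activity is monitored as intracellular calcium rise in engineered HEK293 cells carrying human KISS1R. Cells are dye-loaded for 1 h at 37 C before compound addition, and fluorescence is recorded for 3 min.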

[5] = G protein-coupled receptor (GPCR) small molecule agonists, calcium flux assay: HEK293 wild type cell line counter screen (AID 1920065)
How it was run: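 Seed cells, incubate 18 h (37 C, 5% CO2); add calcium dye, 1 h at 37 C; pin-transfer compounds, ATP control or DMSO; read fluorescence 480/540 nm each second for 3 min.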

[6] = p53 small molecule agonists, cell-based qHTS assay with human liver microsomes (AID 1963577);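 also: p53 response element beta-lactamase reporter cells with liver microsomes plus NADPH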
How it was run: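 With metabolic activation: human liver microsomes (0.5 mg/mL final) plus NADPH (0.5 mg/mL final) added alongside compounds to p53RE-bla cells; 16 h 37 C exposure; beta-lactamase read by LiveBLAzer fluorescence.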

[7] = p53 small molecule agonists, cell-based qHTS assay with rat liver microsomes (AID 1963578)
How it was run: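 Metabolic activation by rat liver microsomes and NADPH, each 0.5 mg/mL final, added right after compounds to p53RE-bla reporter cells (4,000/well, plated 5 h earlier). 16 h at 37 C, then LiveBLAzer substrate for 2 h at room temperature in the dark; fluorescence read-out.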

[8] = p53 small molecule agonists, cell-based qHTS assay with human liver microsomes: qHTS cell viability counter screen (AID 1963579); also: nearly all actives have a fitted effect of over 45% in size
How it was run: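 Metabolic activation used human liver microsomes and NADPH, both 0.5 mg/mL final, over 16 hours at 37 C on p53RE-bla cells (4,000/well). Cytotoxicity measured by CellTiter-Glo luminescence, 30 min at room temperature.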

[9] = p53 small molecule agonists, cell-based qHTS assay with rat liver microsomes: qHTS cell viability counter screen (AID 1963580); also: nearly all actives have a fitted effect of over 45% in size
How it was run: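 Rat liver microsome (0.5 mg/mL final) and NADPH (0.5 mg/mL final) co-incubation with compounds for 16 h at 37 C on HCT-116 p53RE-bla cells; cytotoxicity taken from intracellular ATP luminescence.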

[10] = p53 small molecule agonists, cell-based qHTS assay: qHTS cell viability counter screen (AID 1963581); also: nearly all actives have a fitted effect of over 45% in size
How it was run: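 Viability was counter-screened in parallel with the p53 agonist reporter by measuring intracellular ATP luminescence in the same HCT-116 p53RE-bla wells after 16 h compound treatment at 37 C.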

[11] = p53 small molecule agonists, cell-based qHTS assay (AID 1963582; active = well fitted activation curve with a large enough effect in the signal ratio in the repeat runs, not every such curve was filed as active; the % refers to the signal ratio)
How it was run: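 Cells carrying a p53-responsive bla reporter are treated with test compounds for 16 h at 37 C; beta-lactamase activity is then detected with LiveBLAzer B/G FRET substrate after 2 h at room temperature.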

[12] = target: 5-hydroxytryptamine receptor 2A (Homo sapiens) (UniProt P28223); experiment: 5-hydroxytryptamine receptor 2A (HTR2A) small molecule antagonists, cell-based qHTS assay (AID 1963586); also: nearly all actives have a fitted effect of over 45% in size
How it was run: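 CHO cells stably expressing human HTR2A were plated for 18 h at 37 C, then loaded with calcium dye for 1 h. Compounds were preincubated 5 min at room temperature before DOI (4 nM solution) was added. Kinetic fluorescence was read for 3 min.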

[13] = target: 5-hydroxytryptamine receptor 2A (Homo sapiens) (UniProt P28223); experiment: 5-hydroxytryptamine receptor 2A (HTR2A) small molecule agonists, cell-based qHTS assay (AID 1963587); also: nearly all actives have a fitted effect of over 30% in size
How it was run: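 Kinetic calcium-flux fluorescence (2 min, 1 sec intervals) after compound addition in agonist mode. HTR2A-CHO cells were cultured 18 h, then dye-loaded 1 h at 37 C.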

[14] = target: Muscarinic acetylcholine receptor M1 (Homo sapiens) (UniProt P11229); experiment: Cholinergic receptor muscarinic 1 (CHRM1) small molecule antagonists, cell-based qHTS assay (AID 1963588); also: nearly all actives have a fitted effect of over 40% in size
How it was run: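 Compounds were tested at 15 concentrations in three independent runs. Dye-loaded CHRM1-CHO cells were exposed 5 min at room temperature before stimulation by acetylcholine added at 50nM. Intracellular calcium was read kinetically on FDSS for 3 min.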

[15] = target: Muscarinic acetylcholine receptor M1 (Homo sapiens) (UniProt P11229); experiment: Cholinergic receptor muscarinic 1 (CHRM1) small molecule agonists, cell-based qHTS assay (AID 1963589); also: nearly all actives have a fitted effect of over 35% in size
How it was run: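 Cells were plated and incubated 18 h at 37 C/5% CO2, loaded with calcium dye for 1 h at 37 C, then treated with compounds in DMSO. Fluorescence was recorded kinetically at 1 sec intervals.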

[16] = cAMP Responsive Elements (CRE) small molecule agonists, cell-based qHTS assay (AID 1963590)
How it was run: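 Cells carrying a CRE-driven beta-lactamase reporter (HEK 293T) are seeded, incubated overnight (18 h), and treated with test compounds for 3 h at 37 C; reporter activity is then detected with a FRET substrate after 2 h at room temperature.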

[17] = cAMP Responsive Elements (CRE) small molecule antagonists, cell-based qHTS assay (AID 1963591; active = well fitted inhibition curve with a large enough effect in the signal ratio in the repeat runs, not every such curve was filed as active; the % refers to the signal ratio)
How it was run: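 Cells (CRE-bla HEK 293T, DMEM with 10% dialyzed FBS and 25 mM HEPES) are seeded and incubated 18 h. Compounds are added with NKH477 agonist at 0.25 uM final for 3 h, then FRET substrate for 2 h.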

[18] = target: D(2) dopamine receptor (Homo sapiens) (UniProt P14416); experiment: Dopamine D2 receptor (DRD2) small molecule agonists, cell-based qHTS assay (AID 1963594); also: nearly all actives have a fitted effect of over 35% in size
How it was run: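 cAMP accumulation in DRD2-HEK293 cells measured by HTRF after 1 h detection; compounds added 10 min before NKH477 (200nM […]) forskolin-analogue stimulation, 30 min at room temperature, with Ro20-1724 present at 0.1 mM final.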

[19] = target: D(2) dopamine receptor (Homo sapiens) (UniProt P14416); experiment: Dopamine D2 receptor (DRD2) small molecule antagonists, cell-based qHTS assay (AID 1963595; active = well fitted inhibition curve with a large enough effect in the signal ratio in the repeat runs, with a control signal flat; the % refers to the signal ratio)
How it was run: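 In this cell-based antagonist screen, compounds act for 10 min at room temperature before a 30 min challenge with 12 nM quinpirole and 200 nM NKH477. cAMP is quantified by HTRF competition in DRD2-HEK293 cells containing 0.1 mM Ro20-1724.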

[20] = target: Beta-2 adrenergic receptor (Homo sapiens) (UniProt P07550); experiment: Adrenergic beta2 receptor (ADRB2) small molecule antagonists, cell-based qHTS assay (AID 1963592); also: series mostly up to about 92 µM; nearly all actives have a fitted effect of over 50% in size
How it was run: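 Assay format: CHO-ADRB2 cells, 18-20hr seeding at 37C/5% CO2, then compound plus 1nM isoproterenol agonist mix for 0.5hr RT. Homogeneous time-resolved fluorescence cAMP detection after 1hr, expressed as 665/615 nm ratio.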
% is scaled to controls: 0 for no effect and ±100 for the full control effect.

Chain of Muscarinic acetylcholine receptor M1 (Homo sapiens) (P11229 whole entry, looked up): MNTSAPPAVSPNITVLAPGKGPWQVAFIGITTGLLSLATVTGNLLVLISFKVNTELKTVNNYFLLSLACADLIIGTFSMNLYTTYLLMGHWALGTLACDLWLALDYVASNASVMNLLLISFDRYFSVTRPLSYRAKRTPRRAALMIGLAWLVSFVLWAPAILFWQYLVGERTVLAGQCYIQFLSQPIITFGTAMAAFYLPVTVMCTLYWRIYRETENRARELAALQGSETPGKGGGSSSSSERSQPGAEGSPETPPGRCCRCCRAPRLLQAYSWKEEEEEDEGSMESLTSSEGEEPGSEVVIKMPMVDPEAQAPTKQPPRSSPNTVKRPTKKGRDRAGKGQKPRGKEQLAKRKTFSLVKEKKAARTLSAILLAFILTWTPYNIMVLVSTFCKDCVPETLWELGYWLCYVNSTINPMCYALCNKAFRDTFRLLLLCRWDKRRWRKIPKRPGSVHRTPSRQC
Chain of Gonadotropin-releasing hormone receptor (Homo sapiens) (P30968 whole entry, looked up): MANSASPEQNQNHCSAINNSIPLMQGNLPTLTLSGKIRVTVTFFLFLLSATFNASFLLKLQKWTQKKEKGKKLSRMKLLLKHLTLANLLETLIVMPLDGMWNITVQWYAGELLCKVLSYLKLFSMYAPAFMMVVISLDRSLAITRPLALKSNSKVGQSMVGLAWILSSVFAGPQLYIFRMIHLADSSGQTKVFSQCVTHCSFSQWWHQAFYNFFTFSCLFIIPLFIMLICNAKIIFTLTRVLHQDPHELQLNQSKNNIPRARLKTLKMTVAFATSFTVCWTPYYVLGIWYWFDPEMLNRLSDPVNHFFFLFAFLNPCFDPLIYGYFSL
Chain of 5-hydroxytryptamine receptor 2A (Homo sapiens) (P28223 whole entry, looked up): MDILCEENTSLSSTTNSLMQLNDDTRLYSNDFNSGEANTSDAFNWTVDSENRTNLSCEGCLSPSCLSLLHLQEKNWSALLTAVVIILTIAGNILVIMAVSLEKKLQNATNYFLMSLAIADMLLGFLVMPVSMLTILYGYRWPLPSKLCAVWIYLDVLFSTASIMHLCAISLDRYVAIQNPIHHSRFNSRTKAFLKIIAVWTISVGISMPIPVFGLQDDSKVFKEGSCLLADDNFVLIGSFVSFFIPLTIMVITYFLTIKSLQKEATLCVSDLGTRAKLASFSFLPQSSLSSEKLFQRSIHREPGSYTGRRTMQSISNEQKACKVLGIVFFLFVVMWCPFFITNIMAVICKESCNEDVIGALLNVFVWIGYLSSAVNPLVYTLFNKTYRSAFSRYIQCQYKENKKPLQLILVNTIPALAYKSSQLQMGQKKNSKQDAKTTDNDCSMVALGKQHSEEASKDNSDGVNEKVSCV
Chain of D(2) dopamine receptor (Homo sapiens) (P14416 whole entry, looked up): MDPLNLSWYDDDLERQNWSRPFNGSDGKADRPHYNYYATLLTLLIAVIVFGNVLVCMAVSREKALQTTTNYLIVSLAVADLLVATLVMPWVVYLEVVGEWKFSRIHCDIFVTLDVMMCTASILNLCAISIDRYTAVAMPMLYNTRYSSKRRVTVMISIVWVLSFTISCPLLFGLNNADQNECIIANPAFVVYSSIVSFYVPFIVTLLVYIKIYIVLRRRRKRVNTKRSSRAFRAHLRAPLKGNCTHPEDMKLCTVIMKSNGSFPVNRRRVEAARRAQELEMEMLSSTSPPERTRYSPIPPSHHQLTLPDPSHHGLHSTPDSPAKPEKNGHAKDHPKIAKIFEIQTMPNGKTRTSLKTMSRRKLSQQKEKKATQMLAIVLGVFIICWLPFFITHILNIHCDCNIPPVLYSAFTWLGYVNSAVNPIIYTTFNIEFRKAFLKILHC
Chain of KiSS-1 receptor (Homo sapiens) (Q969F8 whole entry, looked up): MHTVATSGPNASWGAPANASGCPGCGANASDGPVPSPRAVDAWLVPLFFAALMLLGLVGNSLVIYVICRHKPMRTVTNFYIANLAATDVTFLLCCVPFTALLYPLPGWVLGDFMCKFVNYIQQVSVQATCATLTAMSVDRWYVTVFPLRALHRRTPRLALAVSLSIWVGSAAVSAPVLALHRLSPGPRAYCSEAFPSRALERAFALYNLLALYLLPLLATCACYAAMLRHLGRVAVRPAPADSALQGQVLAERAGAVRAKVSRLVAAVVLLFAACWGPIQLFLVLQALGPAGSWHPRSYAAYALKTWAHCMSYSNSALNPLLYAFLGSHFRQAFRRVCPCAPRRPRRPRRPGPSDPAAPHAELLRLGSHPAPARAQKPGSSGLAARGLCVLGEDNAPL
Chain of Beta-2 adrenergic receptor (Homo sapiens) (P07550 whole entry, looked up): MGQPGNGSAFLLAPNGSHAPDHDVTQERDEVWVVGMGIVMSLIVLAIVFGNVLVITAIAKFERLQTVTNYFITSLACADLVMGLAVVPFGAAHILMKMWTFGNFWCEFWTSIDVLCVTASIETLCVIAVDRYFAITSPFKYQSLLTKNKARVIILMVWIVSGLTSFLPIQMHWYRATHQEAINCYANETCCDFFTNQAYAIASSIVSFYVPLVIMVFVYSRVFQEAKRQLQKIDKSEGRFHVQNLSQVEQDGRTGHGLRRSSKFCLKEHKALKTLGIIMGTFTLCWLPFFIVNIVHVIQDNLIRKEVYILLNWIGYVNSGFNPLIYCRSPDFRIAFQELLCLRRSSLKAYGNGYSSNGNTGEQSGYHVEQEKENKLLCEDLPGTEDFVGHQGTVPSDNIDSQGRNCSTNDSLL

O=C(O)c1ccccc1[N+](=O)[O-]
inactive: Potency [1] | Potency [2] | Potency [3] | Potency [4] | Potency [5] | Potency [6] | Potency [7] | Potency [8] | Potency [9] | Potency [10] | Potency [11] | Potency [12] | Potency [13] | Potency [14] | Potency [15] | Potency [16] | Potency [17] | Potency [18] | Potency [19]

ON(Cc1ccccc1)Cc1ccccc1
inactive: Potency [1] | Potency [2] | Potency [3] | Potency [4] | Potency [5] | Potency [6] | Potency [7] | Potency [8] | Potency [9] | Potency [10] | Potency [11] | Potency [12] | Potency [13] | Potency [14] | Potency [15] | Potency [16] | Potency [17] | Potency [18] | Potency [19]

CCCCCCCCCCCCCCCC(=O)OC
inactive: activity change, negative = cytotoxicity [1] 3.99% [at 19 µM] | activity, positive = activation [2] 0.79% [at 19 µM] | activity change [3] 0.561% [at 11.8 µM, active compounds read high] | activation [4] -2.17% [at 15.8 µM] | activation [5] 0.455% [at 11.8 µM] | activation [6] 0.811% [at 13.5 µM] | activation [7] 0.588% [at 13.6 µM] | activity change, negative = cytotoxicity [8] -1.62% [at 13.5 µM] | activity change, negative = cytotoxicity [9] -0.0573% [at 13.5 µM] | activity change, negative = cytotoxicity [10] 2.56% [at 13.5 µM] | activation [11] -4.84% [at 13.5 µM] | activity, negative = inhibition [12] -2.95% [at 12.7 µM] | activation [13] -0.493% [at 15.9 µM] | activity, negative = inhibition [14] -19.7% [at 12.6 µM] | activation [15] -0.393% [at 15.8 µM] | activation [16] -0.453% [at 19 µM] | activity change, negative = inhibition [17] -6.58% [at 18.9 µM] | activity change, negative = inhibition [20] 5.87% [at 19 µM] | activation [18] 0.309% [at 19 µM] | activity change, negative = inhibition [19] -0.0877% [at 18.9 µM]

O=C(O)C(S)C(S)C(=O)O (configuration not stated)
inactive: Potency [1] | Potency [2] | Potency [3] | Potency [4] | Potency [5] | Potency [6] | Potency [7] | Potency [8] | Potency [9] | Potency [10] | Potency [11] | Potency [12] | Potency [13] | Potency [14] | Potency [15] | Potency [16] | Potency [17] | Potency [20] | Potency [18] | Potency [19]

CCCCCCCCCOCC1CO1 (configuration not stated)
inactive: Potency [1] | Potency [2] | Potency [3] | Potency [4] | Potency [5] | Potency [6] | Potency [7] | Potency [8] | Potency [9] | Potency [10] | Potency [11] | Potency [12] | Potency [13] | Potency [14] | Potency [15] | Potency [16] | Potency [17] | Potency [18] | Potency [19]

Reference: PubChem BioAssay (Tox21)
